# Measurements as given in PubChem BioAssay (Tox21).
# Records with an inconclusive call do not appear. Where a call stands in place of a potency, no number is given. Active and inactive are the calls of the source. Unless noted, calls follow the shape of the dose curve; as a rule, active = well fitted curve in the direction sought with a large enough effect in the repeat runs; inconclusive = weak or mixed curves; inactive = no such curve, though single readings can be large; an effect the other way counts as inactive or inconclusive.
# Columns and labels:
# [1] = qHTS assay to identify small molecule antagonists of the glucocorticoid receptor (GR) signaling pathway - cell viability counter screen (AID 720693); also: nearly all actives have a fitted effect of over 55% in size
# [2] = qHTS assay for identifying genotoxic compounds that show differential cytotoxicity against isogenic chicken DT40 cell lines with known DNA damage response pathways - wild type cell line (AID 743012); also: nearly all actives have a fitted effect of over 60% in size; also: potency is read from the fitted curve at half-maximal effect
# Outline: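 Cells (DT40 wild type, 300/well) are treated with DMSO-dissolved compounds after a ~0.5 h pre-incubation and kept 40 h at 37 C/5% CO2. Viability is then measured by CellTiter-Glo luminescence following 30 min at room temperature.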
# [3] = qHTS assay for identifying genotoxic compounds that show differential cytotoxicity against isogenic chicken DT40 cell lines with known DNA damage response pathways - Rev3 mutant cell line (AID 743014); also: nearly all actives have a fitted effect of over 55% in size; also: potency is read from the fitted curve at half-maximal effect
# [4] = qHTS assay for identifying genotoxic compounds that show differential cytotoxicity against isogenic chicken DT40 cell lines with known DNA damage response pathways - Rad54/Ku70 mutant cell line (AID 743015); also: nearly all actives have a fitted effect of over 60% in size; also: potency is read from the fitted curve at half-maximal effect
# [5] = qHTS assay to identify small molecule antagonists of the androgen receptor (AR) signaling pathway - cell viability counter screen (AID 743033; also: nearly all actives have a fitted effect of over 45% in size)
# [6] = target: Androgen receptor (Homo sapiens) (UniProt P10275); assay: qHTS assay to identify small molecule antagonists of the androgen receptor (AR) signaling pathway (AID 743035; active = well fitted inhibition curve with a large enough effect in the signal ratio in the repeat runs, not every such curve was filed as active; the % refers to the signal ratio; also: potency is read from the fitted curve at half-maximal effect)
# Outline: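 Antagonism is scored as loss of R1881-driven beta-lactamase reporter expression in HEK293 cells carrying the reporter under a UAS element, after 16 h co-treatment at 37C and a 2 h room-temperature FRET substrate read.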
# [7] = target: Androgen receptor (Homo sapiens) (UniProt P10275); assay: qHTS assay to identify small molecule agonists of the androgen receptor (AR) signaling pathway (AID 743036; active = well fitted activation curve with a large enough effect in the signal ratio in the repeat runs, with a control signal flat, not every such curve was filed as active; the % refers to the signal ratio)
# Outline: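 Following a 4 h settling period, AR-UAS-bla HEK293 cells were dosed with compounds for 16 h at 37C. A 2 h room-temperature incubation with LiveBLAzer B/G FRET substrate preceded the fluorescence measurement.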
# [8] = target: Androgen receptor (Homo sapiens) (UniProt P10275); assay: qHTS assay to identify small molecule agonists of the androgen receptor (AR) signaling pathway using the MDA cell line (AID 743040; also: nearly all actives have a fitted effect of over 20% in size; also: potency is read from the fitted curve at half-maximal effect)
# Outline: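 After a 5 h incubation at 37C and 0% CO2, MDA-kb2 reporter cells were dosed with compounds in DMSO and kept 16 h under the same conditions. Luciferase activity was then read as luminescence with ONE-Glo.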
# [9] = qHTS assay to identify small molecule antagonists of the androgen receptor (AR) signaling pathway using the MDA cell line - cell viability counter screen (AID 743041; also: nearly all actives have a fitted effect of over 45% in size)
# Outline: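 R1881-driven MDA-kb2 AR-luc cells, 3,000/well, were dosed with library compounds for 16 h; cell health came from CellTiter-Fluor fluorescence in the reporter wells.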
# [10] = target: Androgen receptor (Homo sapiens) (UniProt P10275); assay: qHTS assay to identify small molecule antagonists of the androgen receptor (AR) signaling pathway using the MDA cell line (AID 743042; also: nearly all actives have a fitted effect of over 55% in size)
# Outline: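 Antagonist mode: compounds plus R1881 agonist added to MDA-kb2 AR-luc cells, incubated 16 h at 37C. Luciferase reporter luminescence quantified, with multiplexed CellTiter-Fluor readout for cell viability.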
# [11] = qHTS assay to identify small molecule antagonists of the thyroid receptor (TR) signaling pathway - cell viability counter screen (AID 743064); also: nearly all actives have a fitted effect of over 50% in size
# Outline: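 CellTiter-Fluor readout, 30 min at 37 °C/5% CO2, following 23.5 h incubation of GH3.TRE-Luc cells with test compound and 1 nM T3 (final).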
# [12] = qHTS assay to identify small molecule antagonists of the thyroid receptor (TR) signaling pathway (AID 743065); also: nearly all actives have a fitted effect of over 55% in size; also: potency is read from the fitted curve at half-maximal effect
# Outline: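 Antagonism measured as loss of luciferase signal in GH3 cells stably carrying a TRE-luciferase reporter, co-treated with compound and T3 (1 nM final) for 23.5 h at 37 C. Viability was read in the same well by CellTiter-Fluor.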
# [13] = tested on: thyroid hormone receptor (rat, GH3 cells); assay: qHTS assay to identify small molecule agonists of the thyroid receptor (TR) signaling pathway (AID 743066; calls by dose curve)
# [14] = target: Estrogen receptor (Homo sapiens) (UniProt P03372); assay: qHTS assay to identify small molecule antagonists of the estrogen receptor alpha (ER-alpha) signaling pathway (AID 743069; active = well fitted curve in the direction sought with a large enough effect in the signal ratio in the repeat runs, not every such curve was filed as active; the % refers to the signal ratio)
# Outline: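 Compound effects are measured against 17beta-estradiol stimulation in HEK293 cells with a UAS-controlled beta-lactamase reporter for ER-alpha. Exposure lasts 18 hr at 37C; LiveBLAzer B/G FRET substrate follows for 2 hr at room temperature.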
# [15] = target: Estrogen receptor (Homo sapiens) (UniProt P03372); assay: qHTS assay to identify small molecule agonists of the estrogen receptor alpha (ER-alpha) signaling pathway (AID 743075; calls by dose curve)
# [16] = target: Estrogen receptor (Homo sapiens) (UniProt P03372); assay: qHTS assay to identify small molecule agonists of the estrogen receptor alpha (ER-alpha) signaling pathway using the BG1 cell line (AID 743079); also: nearly all actives have a fitted effect of over 20% in size; also: potency is read from the fitted curve at half-maximal effect
# [17] = qHTS assay to identify small molecule antagonists of the estrogen receptor alpha (ER-alpha) signaling pathway using the BG1 cell line (AID 743080; calls by dose curve;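 also: BG1 cells stimulated with 17beta-estradiol alongside compound; series mostly up to about 70 µM; nearly all actives have a fitted effect of over 25% in size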)
# Outline: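 Readout is ONE-Glo luminescence, taken 30 min at room temperature after reagent addition, preceded by a CellTiter-Fluor viability read; BG1-Luc-4E2 cells had received compound and 17beta-estradiol for 21.5 h at 37 C.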
# [18] = qHTS assay to identify small molecule antagonists of the estrogen receptor alpha (ER-alpha) signaling pathway using the BG1 cell line - cell viability counter screen (AID 743081);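 also: compound given together with 17beta-estradiol as the ER stimulus; series mostly up to about 70 µM; nearly all actives have a fitted effect of over 45% in size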
# [19] = target: Aromatase (Homo sapiens) (UniProt P11511); assay: qHTS assay to identify aromatase inhibitors (AID 743083)
# [20] = qHTS assay to identify small molecule antagonists of the estrogen receptor alpha (ER-alpha) signaling pathway - cell viability counter screen (AID 743074; calls by dose curve;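 also: HEK293 cells carrying ER-alpha-UAS-bla reporter stimulated with 17beta-estradiol; nearly all actives have a fitted effect of over 45% in size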)
# Sequence of Estrogen receptor (Homo sapiens) (P03372 whole entry, looked up): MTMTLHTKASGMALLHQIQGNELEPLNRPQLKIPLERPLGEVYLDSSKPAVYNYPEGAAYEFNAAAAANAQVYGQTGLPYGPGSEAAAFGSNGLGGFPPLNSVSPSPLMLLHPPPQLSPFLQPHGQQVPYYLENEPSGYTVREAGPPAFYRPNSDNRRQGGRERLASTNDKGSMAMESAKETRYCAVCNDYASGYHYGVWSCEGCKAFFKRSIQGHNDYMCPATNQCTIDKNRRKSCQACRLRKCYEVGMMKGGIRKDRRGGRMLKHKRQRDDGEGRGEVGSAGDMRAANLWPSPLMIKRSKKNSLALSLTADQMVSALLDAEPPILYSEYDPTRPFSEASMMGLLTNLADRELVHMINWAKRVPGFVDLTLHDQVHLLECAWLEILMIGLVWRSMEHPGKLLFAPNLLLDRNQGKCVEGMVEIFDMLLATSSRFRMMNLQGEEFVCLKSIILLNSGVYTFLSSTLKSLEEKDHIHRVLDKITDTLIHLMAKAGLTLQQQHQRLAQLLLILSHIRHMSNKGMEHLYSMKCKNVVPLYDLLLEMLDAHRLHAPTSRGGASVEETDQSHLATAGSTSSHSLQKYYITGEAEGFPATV
# Sequence of Aromatase (Homo sapiens) (P11511 whole entry, looked up): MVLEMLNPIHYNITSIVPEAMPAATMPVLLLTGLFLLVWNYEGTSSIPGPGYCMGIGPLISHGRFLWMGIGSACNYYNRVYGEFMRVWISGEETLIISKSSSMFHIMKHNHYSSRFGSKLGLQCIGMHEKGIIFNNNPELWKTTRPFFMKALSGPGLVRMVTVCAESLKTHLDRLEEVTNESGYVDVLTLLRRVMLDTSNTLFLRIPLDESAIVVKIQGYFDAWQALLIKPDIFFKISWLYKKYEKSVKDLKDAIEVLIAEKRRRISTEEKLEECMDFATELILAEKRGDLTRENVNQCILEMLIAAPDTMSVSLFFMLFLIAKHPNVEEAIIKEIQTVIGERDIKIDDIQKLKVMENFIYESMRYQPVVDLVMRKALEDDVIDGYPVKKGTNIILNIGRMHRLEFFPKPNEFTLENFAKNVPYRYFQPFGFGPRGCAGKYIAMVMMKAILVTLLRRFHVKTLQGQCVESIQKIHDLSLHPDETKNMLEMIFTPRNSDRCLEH
# Sequence of Androgen receptor (Homo sapiens) (P10275 whole entry, looked up): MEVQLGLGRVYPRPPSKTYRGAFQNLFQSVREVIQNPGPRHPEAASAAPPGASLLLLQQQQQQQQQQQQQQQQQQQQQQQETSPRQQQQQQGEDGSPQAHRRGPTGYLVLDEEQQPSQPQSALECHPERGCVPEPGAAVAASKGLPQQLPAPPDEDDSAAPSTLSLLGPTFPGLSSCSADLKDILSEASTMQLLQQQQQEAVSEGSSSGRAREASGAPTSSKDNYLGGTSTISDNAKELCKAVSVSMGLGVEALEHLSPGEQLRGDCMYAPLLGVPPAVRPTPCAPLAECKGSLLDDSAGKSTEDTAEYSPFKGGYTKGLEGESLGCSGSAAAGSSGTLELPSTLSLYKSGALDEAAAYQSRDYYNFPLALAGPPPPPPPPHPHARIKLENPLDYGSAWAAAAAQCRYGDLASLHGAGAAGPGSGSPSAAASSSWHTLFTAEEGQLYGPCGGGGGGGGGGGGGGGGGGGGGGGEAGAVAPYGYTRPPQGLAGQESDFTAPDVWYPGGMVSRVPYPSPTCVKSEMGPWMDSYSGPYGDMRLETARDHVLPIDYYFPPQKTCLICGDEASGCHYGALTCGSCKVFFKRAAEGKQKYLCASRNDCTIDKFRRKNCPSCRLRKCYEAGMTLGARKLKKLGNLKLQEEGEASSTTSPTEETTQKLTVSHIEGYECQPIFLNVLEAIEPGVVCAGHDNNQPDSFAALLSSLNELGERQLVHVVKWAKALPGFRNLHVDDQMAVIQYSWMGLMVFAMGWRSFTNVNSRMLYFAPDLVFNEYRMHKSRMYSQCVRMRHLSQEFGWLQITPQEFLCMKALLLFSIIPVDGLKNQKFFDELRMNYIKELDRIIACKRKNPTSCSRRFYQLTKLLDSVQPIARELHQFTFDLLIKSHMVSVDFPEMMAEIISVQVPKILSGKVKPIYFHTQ
SMILES,outcome [1],Potency [2],Potency [3],Potency [4],outcome [5],Potency [6],outcome [7],Potency [8],Potency [9],outcome [10],Potency [11],Potency [12],Potency [13],Potency [14],Potency [15],Potency [16],Potency [17],outcome [18],Potency [19],outcome [20]
O=S(=O)(O)c1ccccc1O,inactive,inactive,inactive,inactive,inactive,inactive,inactive,inactive,inactive,inactive,inactive,inactive,inactive,inactive,inactive,inactive,inactive,inactive,inactive,–
C=C(C)C(=O)OCCC(C)OC(=O)C(=C)C (stereo unspecified),inactive,inactive,inactive,inactive,inactive,–,–,–,inactive,–,inactive,inactive,inactive,inactive,inactive,inactive,inactive,inactive,inactive,inactive
CCN(CC)S(=O)(=O)c1ccc(C(=O)O)cc1,inactive,inactive,inactive,inactive,inactive,–,–,–,inactive,–,inactive,inactive,inactive,inactive,inactive,inactive,inactive,inactive,inactive,inactive
O=[N+]([O-])c1ccc(Oc2ccc([N+](=O)[O-])cc2)cc1,inactive,inactive,inactive,inactive,inactive,–,–,–,inactive,–,inactive,inactive,inactive,inactive,inactive,inactive,inactive,inactive,inactive,inactive
CNc1ncnc2nc[nH]c12,inactive,inactive,inactive,inactive,inactive,–,–,–,inactive,–,inactive,inactive,inactive,inactive,inactive,inactive,inactive,inactive,inactive,inactive
CC12CCC(CC1=O)C2(C)C (stereo unspecified),inactive,inactive,inactive,inactive,inactive,–,–,–,inactive,–,inactive,inactive,inactive,inactive,inactive,inactive,inactive,inactive,inactive,inactive
O=C(O)/C=C/c1ccc(/C=C/C(=O)O)cc1,inactive,inactive,inactive,inactive,inactive,inactive,inactive,inactive,inactive,inactive,inactive,inactive,inactive,–,–,–,–,inactive,inactive,inactive
COc1cccc(Br)c1,inactive,inactive,inactive,inactive,inactive,inactive,inactive,inactive,inactive,inactive,inactive,inactive,inactive,inactive,inactive,inactive,inactive,inactive,inactive,inactive
Fc1ccccc1-c1ccccc1,inactive,inactive,inactive,inactive,inactive,–,–,–,inactive,–,inactive,inactive,inactive,inactive,inactive,inactive,inactive,inactive,inactive,inactive
O=C(O)c1cccc(C(=O)O)n1,inactive,inactive,inactive,inactive,inactive,–,–,–,inactive,–,inactive,inactive,inactive,inactive,inactive,inactive,inactive,inactive,inactive,inactive
CCCCc1ccc2cccc(S(=O)(=O)O)c2c1,inactive,inactive,inactive,inactive,inactive,inactive,inactive,inactive,inactive,inactive,–,inactive,inactive,inactive,inactive,inactive,inactive,inactive,inactive,inactive
Nc1cc(N)cc(C(=O)O)c1,inactive,inactive,inactive,inactive,inactive,–,–,–,inactive,–,inactive,inactive,inactive,inactive,inactive,inactive,inactive,inactive,inactive,inactive
CCCCCCOC(=O)CC(CC(=O)OCCCCCC)(OC(=O)CCC)C(=O)OCCCCCC,inactive,inactive,inactive,inactive,inactive,–,inactive,inactive,inactive,inactive,–,inactive,inactive,inactive,inactive,inactive,inactive,inactive,inactive,inactive
CN(C)CCn1nnnc1SCC1=C(C(=O)O)N2C(=O)[C@@H](NC(=O)Cc3csc(N)n3)[C@H]2SC1,inactive,inactive,inactive,inactive,inactive,inactive,inactive,inactive,inactive,inactive,–,inactive,inactive,–,–,–,–,inactive,inactive,–
CC(C)=CCC/C(C)=C/C(=O)O,inactive,inactive,inactive,inactive,inactive,–,–,–,inactive,–,inactive,inactive,inactive,inactive,inactive,inactive,inactive,inactive,inactive,inactive
C[N+](C)(C)CC[N+]1(C)Cc2c(Cl)c(Cl)c(Cl)c(Cl)c2C1,inactive,inactive,inactive,inactive,inactive,–,–,–,inactive,–,inactive,inactive,inactive,inactive,inactive,inactive,inactive,inactive,inactive,inactive

SMILES,outcome [1],Potency [2],Potency [3],Potency [4],outcome [5],Potency [6],outcome [7],Potency [8],Potency [9],outcome [10],Potency [11],Potency [12],Potency [13],Potency [14],Potency [15],Potency [16],Potency [17],outcome [18],Potency [19],outcome [20]
Oc1cc(O)c2c(c1)O[C@H](c1ccc(O)c(O)c1)[C@H](O)C2,inactive,inactive,inactive,inactive,inactive,–,–,–,inactive,–,inactive,inactive,inactive,inactive,inactive,inactive,inactive,inactive,inactive,inactive
CC(C)CCCCCCN,inactive,inactive,inactive,inactive,inactive,–,inactive,inactive,inactive,inactive,inactive,inactive,inactive,inactive,inactive,inactive,–,inactive,inactive,inactive
CC(C)c1cccc(C(C)C)c1N,inactive,inactive,inactive,inactive,inactive,–,–,–,inactive,–,inactive,inactive,inactive,inactive,inactive,inactive,inactive,inactive,inactive,inactive
Cc1ncc(CSSCc2cnc(C)c(O)c2CO)c(CO)c1O,inactive,inactive,inactive,inactive,inactive,–,inactive,inactive,inactive,inactive,inactive,inactive,inactive,inactive,inactive,inactive,–,inactive,inactive,inactive
OCC(CO)(CO)COCC(CO)(CO)CO,inactive,inactive,inactive,inactive,inactive,–,–,–,inactive,–,inactive,inactive,inactive,inactive,inactive,inactive,inactive,inactive,inactive,inactive
Nc1cc(C(Cl)=C(Cl)Cl)c(S(N)(=O)=O)cc1S(N)(=O)=O,inactive,inactive,inactive,inactive,inactive,–,–,–,inactive,–,inactive,inactive,inactive,inactive,inactive,inactive,inactive,inactive,inactive,inactive
CC(=O)O[C@H](CC(=O)[O-])C[N+](C)(C)C,inactive,inactive,inactive,inactive,inactive,–,–,–,inactive,–,inactive,inactive,inactive,inactive,inactive,inactive,inactive,inactive,inactive,inactive
C#CC(O)C(CC)CCCC (stereo unspecified),inactive,inactive,inactive,inactive,inactive,inactive,inactive,inactive,inactive,inactive,–,inactive,inactive,–,–,–,–,inactive,inactive,inactive
Nc1nc2c(ncn2CCC(CO)CO)c(=O)[nH]1,inactive,3.35 µM (active),5.96 µM (active),5.96 µM (active),inactive,–,–,–,inactive,–,inactive,inactive,inactive,inactive,inactive,inactive,inactive,inactive,inactive,inactive
C1CCCCCCCCCCC1,inactive,inactive,inactive,inactive,inactive,–,inactive,inactive,inactive,inactive,inactive,inactive,inactive,inactive,inactive,inactive,–,inactive,inactive,inactive
CCO[Si](C)(OCC)OCC,inactive,inactive,inactive,inactive,inactive,–,–,–,inactive,–,inactive,inactive,inactive,inactive,inactive,inactive,inactive,inactive,inactive,inactive
CCCC(=O)O[C@]1(C(=O)CCl)[C@@H](C)C[C@H]2[C@@H]3CCC4=CC(=O)C=C[C@]4(C)[C@@]3(F)C(=O)C[C@@]21C,inactive,6.68 µM (active),7.5 µM (active),13.3 µM (active),inactive,7.56 µM (active),–,6 nM (active),–,inactive,inactive,11.9 µM (active),inactive,–,inactive,inactive,–,–,inactive,inactive
NS(=O)(=O)c1cc2c(cc1C(F)(F)F)NC(Cc1ccccc1)NS2(=O)=O (stereo unspecified),inactive,inactive,inactive,inactive,inactive,inactive,inactive,inactive,inactive,inactive,inactive,inactive,inactive,–,–,–,–,inactive,inactive,inactive
CCCC(C)CO (stereo unspecified),inactive,inactive,inactive,inactive,inactive,inactive,inactive,–,inactive,inactive,–,inactive,inactive,–,–,–,–,inactive,inactive,inactive
CCCOCC(C)OCC(C)O (stereo unspecified),inactive,inactive,inactive,inactive,inactive,inactive,–,inactive,inactive,inactive,–,inactive,inactive,–,–,–,–,inactive,inactive,inactive
NCC[C@H](O)C(=O)N[C@@H]1C[C@H](N)[C@@H](O[C@H]2O[C@H](CN)[C@@H](O)[C@H](O)[C@H]2O)[C@H](O)[C@H]1O[C@H]1O[C@H](CO)[C@@H](O)[C@H](N)[C@H]1O,inactive,inactive,inactive,inactive,inactive,inactive,inactive,inactive,inactive,inactive,inactive,inactive,inactive,inactive,inactive,23.7 µM (active),inactive,inactive,inactive,inactive
